The structures appear in SMILES notation. Several values for one entry are separate records, joined by “and”; a condition that tells them apart may be missing. Equal values may be shown once. About 11,000 (3.1%) of roughly 360,000 compounds were called active. Rule as the data show it: active = activity change below about -30%; inactive = the rest. Shown is part of a subset that was picked to be rich in actives. More than one record can exist for a structure, and the calls need not agree.
% is scaled to controls: 0 for no effect and ±100 for the full control effect.

D(1A) dopamine receptor (Homo sapiens), sequence (P21728 whole entry, looked up): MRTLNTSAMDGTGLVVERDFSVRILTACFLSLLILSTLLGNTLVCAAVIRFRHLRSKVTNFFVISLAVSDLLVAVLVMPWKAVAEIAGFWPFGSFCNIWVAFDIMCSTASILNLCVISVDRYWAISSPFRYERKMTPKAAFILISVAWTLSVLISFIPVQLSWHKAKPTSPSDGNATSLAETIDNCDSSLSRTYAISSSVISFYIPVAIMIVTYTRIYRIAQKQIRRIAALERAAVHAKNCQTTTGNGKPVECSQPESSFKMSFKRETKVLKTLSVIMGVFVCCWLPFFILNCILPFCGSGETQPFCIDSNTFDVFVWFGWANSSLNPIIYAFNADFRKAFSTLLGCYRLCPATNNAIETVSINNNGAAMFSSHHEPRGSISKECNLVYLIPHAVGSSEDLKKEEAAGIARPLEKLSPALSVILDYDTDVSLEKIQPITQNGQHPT

The experiment addresses D(1A) dopamine receptor (Homo sapiens) (UniProt P21728). As to the kind of experiment: Antagonist of Human D 1 Dopamine Receptor: qHTS. Conditions: HEK293 TREx D1 cells, calcium flux, dopamine EC80; at 10 µM; stronger effect = lower value. From the text:
Dopamine receptors (DARs) are involved in the etiology and/or therapy of a number of neuropsychiatric and endocrine disorders. For instance, all receptor-based antiparkinsonian drugs work via stimulating the […] DAR subtype whereas all FDA-approved antipsychotic agents are antagonists of this receptor. […] There are three different types of allosteric modulators that we are seeking, two of which will stimulate or augment receptor signaling, allosteric agonists and potentiators, while the third, allosteric antagonists, will attenuate receptor signaling. The present primary screening assay measures compound antagonism after an EC80 addition of dopamine by tracking calcium flux in a […], inducible Hek293 Trex D1 cell line. NIH Chemical Genomics Center [NCGC] NIH Molecular Libraries Probe Centers Network [MLPCN] MLPCN Grant: NS064831-01 Assay Submitter (PI): David Sibley
Freshly passaged cells are plated in 1536 well black, clear bottom plates at a density of 4000 cells/well in 3 ul of complete media containing 1x tetracycline inducer. After an overnight incubation at 30 C in 5% CO2, cells are loaded with 2 ul of the no wash Calcium Assay Kit (ABD Bioquest) and incubated at room temperature for 30 to 90 minutes. Agonist read: A 10 cycle (1 second/cycle) baseline measurement is taken and then the FDSS online 1536 pintool delivers 23 nl of compound library (as well as dopamine controls) to the plate. The plate is measured for kinetically at 1 cycle/sec for 180 seconds. Following the 180 second read, 1 ul of an EC80 (negative modulation assay) is delivered by an onboard pipette head. Measurements are taken kinetically for an additional 180 seconds.
On the technique in general: qHTS replaces the single test concentration by a dilution series.
Consider `CC(=O)Nc1cccc(OCC(=O)/C=C2\N(C)c3ccccc3C2(C)C)c1`, for which the activity change, negative = inhibition was -35.4% (active).
As to `CC(=O)c1cccc(NC(=O)CSc2nc3c(c(=O)[nH]2)CCC3)c1`, the activity change, negative = inhibition is -6.03% (inactive).
Then `COc1cc(OC)c(C2C=C(C(=O)O)Nc3ncnn32)cc1OC` (configuration not stated), with 4.4% (inactive).
For the molecule `CCn1cc(C(=O)NCCc2ccccc2)c(=O)c2cc(S(=O)(=O)N3CCCCCC3)ccc21`, the activity change, negative = inhibition was -7.94% (inactive).
Turning to `COc1cccc(CNS(=O)(=O)c2ccc3c(c2)N(C(C)=O)CCS3)c1`, the activity change, negative = inhibition is 3.44% (inactive).
Then `COc1ccc(OCc2ccc(-c3nc(C#N)c(N4CCN(c5ccccc5)CC4)o3)o2)cc1`, with -27.6% (inactive); and `O=C(O)CS/C(=C\c1ccc(F)cc1)c1nc2ccccc2s1`, with -33.3% (active); and `COCCCNC(=S)N1CCCC(c2nc3cc(C)c(C)cc3[nH]2)C1` (configuration not stated), with -12% (inactive).
Then `O=C(CCNS(=O)(=O)c1ccccc1)NCCCc1ccccc1`, with -0.746% (inactive).
Regarding `CCn1c(CNC(=O)c2ccc(OC)c(OC)c2)nnc1SCC(=O)Nc1ccccc1`, the activity change, negative = inhibition is -0.592% (inactive).
As to `COc1ccc(S(=O)(=O)n2nc(C)c(S(=O)(=O)N3CCCCCC3)c2C)cc1`, the activity change, negative = inhibition was 5.83% (inactive).
Then `O=C(Nc1ccccc1Br)c1cc(CN2CCCC2)on1`, with -3.7% (inactive).
For the molecule `COc1cc(OC)c(-n2cc(-c3ccc(Cl)cc3)[nH]c2=O)cc1Cl`, the activity change, negative = inhibition is -36.2% (active).
The value for `Cc1ccc(-c2nc(CS(=O)(=O)CC(=O)NCc3ccccc3Cl)c(C)o2)cc1` was 3.92% (inactive); that for `O=C(Nc1ccccc1)C1CCN(C(=O)c2ccc(Br)cc2)CC1` was -21.4% (inactive).
Turning to `CCc1nn(CCCN2CCN(c3cccc(Cl)c3)CC2)c(=O)n1CCOc1ccccc1`, the activity change, negative = inhibition was -25.8% (inactive) and -41.5% (active).
Regarding `CCOC(=O)c1cc(-c2ccccc2)n(CCC(=O)Nc2ccccc2CC)c1C`, the activity change, negative = inhibition is -5.19% (inactive).
Then `CCCCNC(=O)CSc1nccn1Cc1ccccc1`, with 23.5% (inactive); and `Cc1cccc(S(=O)(=O)c2cn(Cc3ccccc3)c3cc(N4CCOCC4)c(F)cc3c2=O)c1`, with 0.0166% (inactive).
In the case of `CC(NC(=S)Nc1ccccc1)C1COc2ccccc2O1` (configuration not stated), the activity change, negative = inhibition was -14.2% (inactive).
The value for `CC(=O)Nc1ccc(NC(=O)CCCc2nc(-c3ccc(C(C)(C)C)cc3)no2)cc1` was 2.77% (inactive); that for `CCOC(=O)c1ccc(NC(=O)CC2C(=O)N(c3ccccc3)C(=O)N2Cc2cccs2)cc1` (configuration not stated) was -10.5% (inactive); that for `CCOc1ccc(N(CC(=O)NC2CCCCCC2)S(=O)(=O)c2c(C)[nH]c(=O)[nH]c2=O)cc1` was 7.77% (inactive).
The value for `COc1cccc(CNS(=O)(=O)c2ccc3c(c2)CC(C)N3C(C)=O)c1` (configuration not stated) was -35% (active); that for `CCn1cc(C(=O)N/N=C(/C)c2ccc(F)cc2)c(=O)c2cc(F)c(N3CCCC3)cc21` was 1.71% (inactive).
Turning to `CC(=O)c1ccc(NC(=O)CCc2nc(-c3ccc(C)cc3)no2)cc1`, the activity change, negative = inhibition was 6.08% (inactive).
Take `CC(C)(COC(=O)Nc1ccccc1)COC(=O)Nc1ccccc1`: the activity change, negative = inhibition was -3.78% (inactive).
For `c1ccc2c(c1)OCC(CNc1ncnc3nc[nH]c13)O2` (configuration not stated), the activity change, negative = inhibition is -86.7% (active).
Then `COc1ccc(CN(C)C(=O)Cc2ccsc2)c(OC)c1OC`, with -6.5% (inactive); and `O=S(=O)(c1cccc(-c2nnc3n2CCCCC3)c1)N1CCOCC1`, with 2.28% (inactive); and `COc1ccc(NC(=O)C(c2ccccc2)N2Cc3ccccc3C2=O)cc1` (configuration not stated), with -6.94% (inactive).
The value for `Cc1ccc(CSc2ccc(S(=O)(=O)N3CCCCC3)cn2)cc1` was 2.76% (inactive); that for `CC(=O)NC1=NN(C(C)=O)C(C)(CCS(=O)(=O)c2ccc(Cl)c(Cl)c2)S1` (configuration not stated) was -39.7% (active); that for `COc1cccc(COC(=O)C2CCN(S(=O)(=O)c3ccc(Cl)cc3)CC2)c1OC` was -32.8% (active).
Then `CC1(C)CN=C(N2CCN(c3ncnc4sc5c(c34)CCCC5)CC2)S1`, with -2.14% (inactive).
As for `CCCC(=O)Nc1cc2nn(-c3ccccc3)nc2cc1C`, the activity change, negative = inhibition is -6.53% (inactive).
`CC(NC(=O)Nc1ccccc1)c1ccccc1` (configuration not stated): the activity change, negative = inhibition was 5.33% (inactive).
As to `CCOc1ccc(-c2noc(CCC(=O)NC3CCCC3)n2)cc1OC`, the activity change, negative = inhibition was 5.22% (inactive).
The value for `COC(=O)c1ccc(NC(=O)c2ccccc2NS(=O)(=O)c2ccccc2)cc1` was -42.5% (active).
Then `O=C(CSCc1cnn(-c2ccccc2)c1-n1cccc1)NCc1ccc(Cl)cc1`, with 5.55% (inactive).
With `Cc1ccc(-c2cc(N)n(Cc3cccc(Cl)c3)n2)cc1`, the activity change, negative = inhibition is -6.88% (inactive).
The value for `COc1cccc(CNC(=O)c2ccc3c(Cl)c4c(nc3c2)CCCC4)c1` was -2.7% (inactive).

For the origin of these results see PubChem BioAssay AID504652 (National Center for Advancing Translational Sciences (NCATS), 2011).
